Rv3671c inh – inhibitors of M. tuberculosis serine protease Rv3671c; P9WHR9; inhibition, % at 5.96 µM; 320,000 compounds, 0.048% hits; AID 2606; in the data active = inhibition above about 38%;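 note: extracellular domain of Rv3671c used as enzyme; 0% = enzyme with DMSO and 100% = no enzyme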
UGM FP inh – Mtb UDP-galactopyranose mutase inhibition | P9WIQ1 | purified UGM, fluorescence polarization probe displacement | inhibition, % at 10 µM | 320,000 compounds, 0.06% hits | AID 504406; in the data active = inhibition above about 10%, passing the limit was not always enough
GDH-TPI counter-1 – counter-screen for M. tuberculosis FBA inhibitors: GDH-TPI coupled enzymes. GDH-TPI coupled enzyme counterscreen, NADH absorbance. inhibition, % at 4.8 µM. 360,000 compounds, 1.2% hits; in the data active = inhibition above about 30%;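 note: 0% = DMSO wells and 100% = wells lacking the enzyme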
Mtb FBA inh – Mtb fructose-bisphosphate aldolase inhibition; purified M. tuberculosis FBA, fluorescence read-out; P9WQA3; 360,000 compounds, 2.3% hits; inhibition, % at 1 µM;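 note: 0% = vehicle and 100% = reference inhibitor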
Target sequence (P9WQA3 whole entry, looked up): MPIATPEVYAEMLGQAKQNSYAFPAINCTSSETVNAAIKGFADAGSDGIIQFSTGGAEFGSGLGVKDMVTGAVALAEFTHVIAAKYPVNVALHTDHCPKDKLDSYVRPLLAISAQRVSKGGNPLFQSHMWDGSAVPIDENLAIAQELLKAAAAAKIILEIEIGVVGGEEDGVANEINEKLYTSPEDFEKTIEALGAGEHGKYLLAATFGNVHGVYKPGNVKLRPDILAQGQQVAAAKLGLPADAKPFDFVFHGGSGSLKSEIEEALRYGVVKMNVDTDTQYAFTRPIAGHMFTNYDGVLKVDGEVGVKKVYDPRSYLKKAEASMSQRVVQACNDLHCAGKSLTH
Mtb FBA confirm – confirmation of M. tuberculosis fructose-bisphosphate aldolase inhibitors | shares compounds with Mtb FBA inh | purified M. tuberculosis FBA, fluorescence read-out | inhibition, % at 1 µM | 5,600 compounds, 78% hits | AID 651616;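 note: 0% = vehicle wells and 100% = reference inhibitor wells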
GDH-TPI counter-2 – GDH-TPI inhibition counter-screen for FBA inhibitors; inhibition, % at 1 µM; shares compounds with Mtb FBA inh; 5,600 compounds, 81% hits; GDH-TPI coupled enzyme counterscreen, fluorescence; in the data active = inhibition above about 10%
GDH-TPI dose – GDH-TPI dose response counter-screen for Mtb FBA. shares compounds with Mtb FBA inh. GDH-TPI coupled enzyme assay, fluorescence, artifact counterscreen. IC50, µM. 170 compounds, 79% hits. AID 652145; call rule not given here
* = called active by the depositor; . = no result given; + = active, no number. Rows were chosen to be rich in hits. Some 3.5% of all compounds tested hit in one or more screens of this group. Cut-off read from the data, not from the text of the source, unless noted: active = inhibition above about 27%; inactive = the rest.

SMILES	Rv3671c inh	UGM FP inh	GDH-TPI counter-1	Mtb FBA inh	Mtb FBA confirm	GDH-TPI counter-2	others
CC(=O)COc1nc2c(c(-c3ccco3)c1C#N)CCc1ccccc1-2	-8	4	.	.	.	.
CC[C@]12c3[nH]c4cc(-c5ccco5)ccc4c3CCN1C(=O)[C@@H](CC(=O)NC/C=C(\C)CCC=C(C)C)C[C@@H]2C(=O)N1CCN(C(=O)C2CC2)CC1	.	.	4	11	.	.
COc1cc(-c2nnc(-c3ccccc3)o2)cc(OC)c1OC	10	1	11	8	.	.
OC(c1ccc(F)c(F)c1)c1ncc(-c2ccc(F)cc2)[nH]1 (configuration not stated)	.	.	5	1	.	.
NS(=O)(=O)c1ccc(CCNC(=O)c2coc3ccccc3c2=O)cc1	4	2	0	28*	155*	99*
COC(=O)c1ccc(-c2nc(CN3CCC(C(=O)N4CCOCC4)CC3)c(C)o2)cc1	-8	-4	-3	48*	47*	37*
Cc1ccc(NC(=O)C2CCN(S(=O)(=O)c3c(C)noc3/C=C/c3ccco3)CC2)nc1	-2	0	27	-6	.	.
COc1ccc(CN(C)C[C@H]2OCCCC[C@@H](C)Oc3ccc(NS(C)(=O)=O)cc3C(=O)N([C@H](C)CO)C[C@@H]2C)cc1	.	.	9	-1	.	.
CCSc1nnc(NC(=O)c2ccco2)s1	7	1	28	1	.	.
CCOC(=O)CC(=O)CSc1nc2c(cc1C#N)CCC2	12	-1	1	31*	80*	65*
CCOC(=O)c1ccc2ncc(C(=O)OCC)c(NCc3ccco3)c2c1	-20	2	18	62*	8	1
O=C(COC(=O)c1ccccc1NCCO)Nc1cccc(S(=O)(=O)NC2=NCCCCC2)c1	5	-1	9	53*	-5	-7
COc1cc(C#Cc2c(-c3cncn3C)n(C)c3ccc(-c4ccc(OC)nc4)cc23)cc(OC)c1	-4	-3	14	8	.	.
COCCCNC1=C(Cl)C(=O)c2ccccc2C1=O	-1	-2	6	-1	.	.
COc1ccc(NC(=O)c2cc3ccccc3o2)cc1S(=O)(=O)N1CCCCC1	-9	4	22	0	.	.
CC(=O)NC(C)(c1ccccc1)c1nc(-c2cc(F)cc(F)c2)cs1 (configuration not stated)	.	.	6	-3	.	.
O=C(O)CCCc1ccc2ccc3cccc4ccc1c2c34	-2	-3	35*	56*	+	+
CCOC(=O)c1c(C)nc(C)c(C(=O)OCC)c1-c1ccccc1	-2	0	-10	-4	.	.
COc1ccc(-n2nc3ccc(NS(C)(=O)=O)cc3n2)cc1Cl	1	0	11	92*	36*	22*
CCN(CC)C(=O)c1ccc2nc(-c3ccccc3)c(-c3ccccc3)nc2c1	-6	-3	12	48*	49*	40*
Cc1ccc(COC(=O)c2nn(-c3ccccc3)nc2N)cc1	-15	3	1	86*	3	-4
COc1ccc(CC(NC(C)=O)C(=O)NC2CCN(c3nc(C)cc(C)c3C#N)CC2)cc1OC (configuration not stated)	2	2	-1	31*	162*	121*
O=c1oc(CCCO)cc2ccc(C#Cc3cccnc3)cc12	-6	-1	17	53*	45*	37*
COc1ccc2c(c1)c(=O)oc1c(C)c(OC(C)C(=O)NCC3CCC(C(=O)O)CC3)ccc12 (configuration not stated)	-10	-3	9	35*	92*	81*
CC(C)CN(C(=O)COC(=O)CCN1C(=O)c2ccccc2C1=O)C1CCS(=O)(=O)C1 (configuration not stated)	9	1	-5	-11	.	.
SMILES	Rv3671c inh	UGM FP inh	GDH-TPI counter-1	Mtb FBA inh	Mtb FBA confirm	GDH-TPI counter-2	others
CCOc1c2ccc(C(=O)NCc3ccc(OC)cc3)cc2nn1CCOC	2	-1	4	60*	99*	72*
CCCCCn1c(NC(=O)c2ccco2)c(C(=O)OCC)c2nc3ccccc3nc21	-29	-2	17	54*	134*	100*
COC(=O)c1ccc(C#Cc2ccccc2)o1	2	-3	3	58*	49*	57*
COc1ccc(NC(=O)C2Cc3c(-c4cccc(F)c4)ccnc3O2)cc1 (configuration not stated)	.	.	14	1	.	.
O=C(O)c1ccc2c(c1)C(=O)N(CCc1ccccc1)C2=O	-3	-2	-1	85*	174*	132*
C/C(=N/NC(=O)c1sc(NS(=O)(=O)c2ccc(C)cc2)nc1C)c1sc(N)nc1C	0	-2	17	66*	172*	140*
CCN1C(=O)[C@H]2[C@@H](c3ccc(OC)cc3)N[C@]3(CCCN(Cc4ccc(F)cc4)C3=O)[C@H]2C1=O	.	.	7	0	.	.
COc1ccc(C(C)(O)c2nc(-c3cccc(F)c3)cs2)cc1 (configuration not stated)	.	.	-4	-4	.	.
COc1ccccc1/C=C/C(=O)Nc1cccnc1Cl	5	2	4	3	.	.
O=C(O)c1ccccc1N/C=C\[N+](=O)[O-]	-1	3	7	32*	71*	56*
CC(=O)c1c(C)[nH]c(C(=O)OCc2csc(CC(=O)Nc3ccccc3C)n2)c1C	-13	-2	-1	-3	.	.
N#Cc1c(N)n(CCOC(=O)c2cccc(Br)c2)c2nc3ccccc3nc12	-9	3	6	45*	50*	34*
Cn1c(=O)c(=O)n(C)c2cc(N3CCCCC3)c(NS(=O)(=O)c3ccc([N+](=O)[O-])cc3)cc21	7	1	8	-2	.	.
CC(=O)Nc1cc(-c2ccc(C(=O)N3CCOCC3)cc2)cn2c(-c3ccc(S(C)(=O)=O)cc3)cnc12	.	.	11	28*	+	+
N#Cc1c(N)nc2c(c1-c1ccccc1)CCC2	-2	1	11	61*	119*	91*
CS(=O)(=O)Nc1ccc(-c2cncc3nccn23)cc1	.	.	35*	63*	65*	56*
Nc1cc(Cl)ccc1C(=O)OCC(=O)NCC1CCCO1 (configuration not stated)	-5	5	15	53*	106*	74*
COc1ccc(NC(=O)CN2C(=O)C(C)Oc3ccccc32)cc1OC (configuration not stated)	-8	1	7	3	.	.
COc1ccc(-c2cc(=O)c3cc(OC)ccc3o2)cc1	0	1	5	26	.	.
CC(C)N1CCN(Cc2cc(F)ccc2-n2cccn2)CC1CCO (configuration not stated)	-5	1	-4	37*	106*	82*
Cc1[nH]c2ccccc2c1/C=N/NC(=O)c1cc(-c2cccs2)[nH]n1	24	3	28	5	.	.
CC(=O)c1sc2nc(SCC(=O)NCCc3ccccc3)[nH]c(=O)c2c1C	-9	-1	53*	29*	77*	73*
S=c1[nH]nc(-c2ccccc2)n1CC1CCCO1 (configuration not stated)	1	0	-1	7	.	.
Cc1cccn2c(=O)c3cc(C#N)c(=O)n(Cc4cccnc4)c3nc12	.	.	6	111*	87*	71*
